# Pf Dd2 growth: blocks in vitro growth of P. falciparum Dd2 | P. falciparum Dd2 growth, SYBR Green, 72 h | 4.3% of 120,000 active | Potency, µM (doses to about 28.9 µM), without a hit: at the top dose activity, negative = inhibition, hits mostly inhibitors; active = well fitted inhibition curve with a large enough effect;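 also: plate controls were DMSO vehicle for no effect and reference drug for full effect; nearly all actives have a fitted effect of over 65% in size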
#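 Infected erythrocytes (Dd2, 0.3% parasitemia, 2.5% hematocrit final) are added to compound in RPMI-1640/Albumax II medium, grown 72 h at 37C in low oxygen, then lysed with saponin/Triton-X containing SYBR Green and read by fluorescence.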
# * hit, by the source's call; i = inactive; [ ] = another dose, or the depositor's remark. This excerpt belongs to a sample that is enriched for hits. Potency is read from the fitted curve at half-maximal effect.
SMILES,Pf Dd2 growth
N#CC1CCN(C(=O)c2nc(-c3cccnc3)c3cnccn23)CC1,-16%[44.1 µM]
CCN(C(=O)Cn1cccc1-c1nc(-c2ccc(OC)c(F)c2)no1)c1ccccc1,i
Cc1ccc(C(=O)NCCn2cccc2-c2nc(-c3ccc4c(c3)OCO4)no2)cc1C,-30%
Cc1ccc(C(=O)Nc2ccccc2)cc1S(=O)(=O)N1CCCC1,-20%
CNC(=O)C(C)(C)N1CCC[C@H]1C(=O)N1CCCC1,32%[44.1 µM]
CC(=O)Nc1ccc(S(=O)(=O)N[C@H]2C[C@@H](c3nc(-c4ccccc4)no3)N(C)C2)cc1,-24%
CC(C)(C)NC(=O)N[C@H](Cc1ccccc1)C(=O)N1CCOCCNC(=O)CC1,12%
CN1CCN(CC(O)COc2ccc(CN3CC(c4ccccn4)C3)cc2)CC1 (centres undefined),32%
O=C(O)CCC1CCN(C(=O)c2ccccc2Cl)CC1,2%
O=C(Cn1ncc2c3ccccc3n(Cc3ccc(F)cc3)c2c1=O)NCCC1=CCCCC1,43%[0.594 µM]
CCOC(=O)c1cc(S(=O)(=O)NCc2ccc(F)cc2)[nH]n1,i
O=C(Nc1ccc(Cl)cc1Cl)c1ccc2cc[nH]c2n1,-7%
COc1ccc(-c2cc(C[C@H]3CNCC[C@H]3CC(=O)NCc3ccccc3OC)no2)cc1,10µM*
COc1ccc(N2C(=O)CSC23C(=O)N(C)c2ccccc23)cc1Cl (centres undefined),19%
COc1ccc(Cl)cc1NC(=O)C[C@H]1NC(=O)c2ccccc2NC1=O,-23%
CCN(CC)CCNC(=O)c1cn(CC)c2ccc(S(=O)(=O)N3CCc4ccccc4C3)cc2c1=O,i
Cc1ccc(O)c(-c2n[nH]c3c2C(c2ccccc2F)N(Cc2ccco2)C3=O)c1 (centres undefined),4.5µM*
COc1cc(NC(=O)c2cccc(F)c2)ccc1NC(=O)c1cc2ccccc2o1,6%
O=C(c1nc(-c2ccccc2)c2ccccn12)N1CCN(c2ncccn2)CC1,-6%
O=C(c1ccc(OC2CCN(C(=O)c3cccc(F)c3)CC2)nc1)N1CCOCC1,21%
COCCN1C(=O)CC[C@]2(C(=O)NCc3ccc(C)cc3)CCCC[C@@H]12,-5%
COc1ccc(Cn2ccc3nc(C)c(C(=O)NCc4cccc(OC)c4)cc3c2=O)cc1,-25%
CCN(CC)C(=O)CC[C@@H]1CNC(=O)[C@@H]2C[C@H](NC(=O)c3ccc(N(C)C)cc3)CN12,-4%[44.1 µM]
Cc1ccc(NC(=O)Cn2c(N3CCCCC3)nc(C)c(C)c2=O)cc1,i
COc1ccc(OC)c(NC(=O)Cn2nc3c(cc2=O)CCCCC3)c1,-21%
SMILES,Pf Dd2 growth
COc1ccccc1NC(=O)c1c(NC(=O)Cc2ccccc2)sc2c1CCC(C(C)(C)C)C2 (centres undefined),33%
COc1ncc(CN2CCc3c(n(Cc4cccnc4)n(-c4ccccc4)c3=O)C2)cn1,39%[44.1 µM]
CCOC(=O)c1noc2ncnc(Nc3cccc(C(F)(F)F)c3)c12,77%
CCN(CC)S(=O)(=O)c1ccc2nc(NC(=O)c3cncc(Br)c3)sc2c1,20%[0.594 µM]
CCc1nc2c(c(-c3ccc(Cl)cc3)n1)CN(C(=O)COC)CC2,2%
COCCCNC(=O)c1c[nH]c2ncccc12,-22%[44.1 µM]
CN(C)C[C@H]1O[C@@H](CO)[C@@H](O)[C@H]1N1CCCC1,-18%[44.1 µM]
CC(C)(C)c1ccccc1NC(=O)CSc1nc(-c2cccs2)cc(C(F)(F)F)n1,i
O=C(NCCc1ccccc1)c1ccc(CSc2nc3cccnc3n2Cc2ccc(F)cc2)cc1,8.9µM*
COc1ccc(C(=O)Nc2ccc3nc4c(c(Nc5ccc(OC)c(OC)c5)c3c2)CCCC4)c(OC)c1,-8%
Cc1oc2c(c1C(=O)N1CCN(C3CCCC3)CC1)CN(Cc1cccc(F)c1)CC2,8.9µM*
COC(=O)c1scc(-c2ccc(C)cc2)c1S(=O)(=O)N1CCN(c2ccc(C)cc2C)CC1,-8%
CC(C)c1ccc(NC(=O)c2ccc(F)c(S(=O)(=O)N3CCCCCC3)c2)cc1,21%
CCC(=O)N1CCN(c2nc3c(s2)CN(C(=O)CC)CC3)CC1,-15%
CCCCN1C(=O)c2ccccc2C(C(=O)NCc2ccccn2)C12CCCCC2 (centres undefined),i
Fc1ccccc1OCc1nc(C2CCCNC2)no1 (centres undefined),i
COCc1nc2nc(-c3ccccc3)c(Nc3ccc(F)c(OC)c3)cc2n1C,i
COc1cccc(CN2Cc3nc(-c4cnn(Cc5ccccc5)c4)ccc3OCC2=O)c1,i
COc1ccccc1N1CCN(C(=O)CCS(=O)(=O)c2cc(Br)cc3c2N(C(C)=O)CC3)CC1,i
O=C(Nc1ccc([C@H]2OCC(=O)N(C3CCOCC3)[C@@H]2CO)cc1)c1cnccn1,6%[44.1 µM]
COCCCNC(=O)N1C[C@@H]2CCCN3CCC[C@@H]([C@H]23)[C@H]1CCCC(=O)NCC1CC1,-16%
COC[C@H]1NC(=O)CC[C@H]1C(=O)Nc1ccc2c(c1)OCCO2,10%
CN(C)C[C@@H]1CN(S(C)(=O)=O)C[C@H]1NC(=O)c1cccs1,31%
COc1ccc(-c2cc(C[C@H]3CNCC[C@H]3CC(=O)N(C)Cc3ccccc3)no2)cc1,10µM*
O[C@]1(c2ccccc2)CCN(Cc2ccco2)C[C@H]1N1CCCC1,0.63µM*
SMILES,Pf Dd2 growth
CCCc1noc(-c2cccn3c(CNC(=O)c4ccc(C)cc4)nnc23)n1,13µM*
CC(C)(C)CC(=O)N1CCC(O)(c2csc(CN3CCc4ccccc4C3)n2)CC1,-26%[44.1 µM]
O=C(C[C@@H]1C[C@H]2O[C@H](CNCc3ccccc3C(F)(F)F)[C@@H](O)[C@H]2O1)N1CCC(F)(F)C1,26%
CCOc1ccccc1CN1CCC2(CCN(C(=O)NC3CCCC3)CC2)Oc2ccccc21,-4%
Cc1cc(C(=O)N2CCCN(S(C)(=O)=O)C(c3ccccc3)CC(=O)NCC2)n(C)n1 (centres undefined),10%
CCC(C)NC(=O)C(NC(=O)c1ccc(C)cc1)C1CCN(C(=O)c2cccc(F)c2)CC1 (centres undefined),10µM*
CCn1cc(CN2CCC(N3C(=O)C4(CCCC4)C3c3ccccc3)CC2)cn1 (centres undefined),1.6µM*
Cn1nc(C(=O)NCC(=O)N2CCCCCCNC(=O)CC2c2ccccc2)c2ccccc21 (centres undefined),0.63µM*
CC(C)Oc1ccc(CN2CCC(CO)(CN3CCCC3)CC2)cc1Cl,13µM*
CCOC(=O)c1c(C)[nH]c(C)c1S(=O)(=O)N1CCC(C(=O)N2CCN(c3cccc(C)c3C)CC2)CC1,0%
CN1CC2(CCN(S(=O)(=O)c3cccnc3)CC2)CC1C(=O)N1CCOCC1 (centres undefined),0%
O=C1[C@@H]2C[C@@H](CN2C(=O)NCc2ccccc2)Oc2ccccc2N1CC1CC1,i
CC(C)(C)CN[C@@H]1CO[C@H](CNC(=O)c2ccccc2)[C@H]1O,-23%[44.1 µM]
O=C1NC(C(=O)NCC2CC2)Cn2cccc21 (centres undefined),65%
COCCNc1ncccc1-c1noc([C@@H]2CCCN2C2CCN(C)CC2)n1,-9%[44.1 µM]
COc1ccc(CN2CCCC3(C2)C(=NC2CCCCC2)NC(=O)N3c2cccc(OC)c2)cc1 (centres undefined),8.9µM*
CCOc1cc(=O)n2c(c1C(=O)Nc1ccc(C(N)=O)cc1)CCCC2,22%
Cc1ccsc1C(=O)N1CCC(O)(c2ccccc2)[C@H](N(C)C)C1 (some centres undefined),i[5.79 µM]
CCCc1noc(-c2ccn3c(CNC(=O)c4ccccc4F)nnc3c2)n1,i
CC1CCCCN1C(=O)CSc1nnc(-c2ccccc2Cl)o1 (centres undefined),-18%
O=C1COc2ccc(-c3ccoc3)nc2CN1Cc1ccc(C(F)(F)F)cc1,13µM*
CC(C)C(=O)N1Cc2ccccc2CC2(CCCN(Cc3ccccc3)C2)C1 (centres undefined),3.5µM*

# Screening data deposited in PubChem BioAssay by National Center for Advancing Translational Sciences (NCATS).
